Measured values as given in PubChem BioAssay (NCI).
The panel holds about 79,000 compounds, 15% with a hit somewhere; the sample as a whole holds those more often. Rule as the data show it: active = growth inhibition above about 70%; inactive = the rest.

Legend:
[1] = NCI Yeast Anticancer Drug Screen. Data for the rad50 strain (AID 155);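 also: 0% = growth of vehicle-only cultures of the same strain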; details: S. cerevisiae rad50 strain growth inhibition; at 50.0 µM; stronger effect = higher value
Method in brief: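 DNA repair mutant yeast, compound exposure, growth read-out; inhibition is taken relative to vehicle.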

[2] = NCI Yeast Anticancer Drug Screen. Data for the mec2-1 strain (AID 157); details: S. cerevisiae mec2-1 strain, at 50.0 µM, stronger effect = higher value
Method in brief: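 Yeast mec2-1 mutant treated with compound. Readout: growth inhibition vs vehicle controls.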

[3] = NCI Yeast Anticancer Drug Screen. Data for the sgs1 mgt1 strain (AID 161);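 also: 0% = growth of cultures given vehicle only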; details: S. cerevisiae sgs1 mgt1 strain, at 50.0 µM, stronger effect = higher value
Method in brief: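 Mutant yeast exposed to compound; growth scored against vehicle-only wells.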

[4] = NCI Yeast Anticancer Drug Screen. Data for the cln2 rad14 strain (AID 165);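 also: 0% = growth equal to vehicle treated cultures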; details: S. cerevisiae cln2 rad14 strain, at 50.0 µM, stronger effect = higher value
Method in brief: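 cln2 rad14 yeast strain; compound exposure; growth inhibition read vs vehicle controls.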

[5] = NCI Yeast Anticancer Drug Screen. Data for the bub3 strain (AID 167); details: S. cerevisiae bub3 mutant strain, at 50.0 µM, stronger effect = higher value
Method in brief: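 In this screen, a yeast mutant lacking normal mitotic checkpoint function is challenged with compound. Relative growth versus vehicle gives the inhibition value.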

[6] = NCI Yeast Anticancer Drug Screen. Data for the mlh1 rad18 strain (AID 175); details: S. cerevisiae mlh1 rad18 strain growth inhibition; at 50.0 µM; stronger effect = higher value
Method in brief: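 Yeast w/ defined DNA-repair lesions; compound exposure; growth vs vehicle controls → % inhibition.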

Measured: growth inhibition

NC(=O)CC1OC(=O)Cc2cc3c(c(O)c21)C(=O)c1c(O)cccc1C3=O (configuration not stated)
inactive: [1] 1.05% | [2] 3.55% | [3] 22.4% | [4] 27.7% | [5] 16.5% | [6] -28.6%

N#Cc1nc(C(F)(F)F)oc1N
inactive: [1] -2.6% | [2] -1% | [3] -0.95% | [4] -7.85% | [5] -3.3% | [6] -42.4%

COc1cc(-c2nc(SC)nc3c2CCc2ccccc2-3)cc(OC)c1OC
inactive: [1] -6% | [2] -5.85% | [3] 2.95% | [4] 10.9% | [5] 4.35% | [6] -20.2%

COc1cc([C@H]2OC[C@H]3[C@@H]2CO[C@@H]3c2cc(OC)c3c(c2)OCO3)cc(OC)c1OC
inactive: [1] 17.1% | [2] -2.25% | [3] 1.25% | [4] 21.7% | [5] 39% | [6] -80.7%

NC(Cc1ccc(S(=O)(=O)O)cc1)C(=O)NC(Cc1ccc(S(=O)(=O)O)cc1)C(=O)NC(Cc1ccc(S(=O)(=O)O)cc1)C(=O)NC(Cc1ccc(S(=O)(=O)O)cc1)C(=O)O (configuration not stated)
inactive: [1] -6.5% | [2] 5.65% | [3] 5.2% | [4] -2.3% | [5] 5.85% | [6] 8.85%

COC(=O)C1CCC(=O)N1CN(C(C)=O)c1cccc(O)c1 (configuration not stated)
inactive: [1] 5.8% | [2] 3.3% | [3] 0.2% | [4] 9.75% | [5] -15.7% | [6] -52.3%

CC(C)C1OC(N)=C(C#N)C1(C#N)C#N (configuration not stated)
inactive: [1] 8.9% | [2] 27% | [3] -7.35% | [4] -11.8% | [5] -19% | [6] -38.6%

Fc1ccc(Nc2nc(Cl)c3[nH]cnc3n2)cc1Cl
inactive: [1] 11.5% | [2] 1.45% | [3] 27.6% | [4] 7.6% | [5] 32.6% | [6] -28.7%

CCCCCCSC[C@H](OC(C)=O)[C@@H](OC(C)=O)[C@@H](OC(C)=O)[C@@H](COC(C)=O)OC(C)=O
inactive: [1] -7% | [2] -14.8% | [3] 2.65% | [4] -2.95% | [5] 9% | [6] -5.35%

N#Cc1nc(-c2cccc(-c3nc(C#N)c(N)o3)n2)oc1N
inactive: [1] 2.7% | [2] 13.7% | [3] -18.1% | [4] 7.9% | [5] -11.8% | [6] -58.6%

COC(=O)C(=O)C(C(=O)C(=O)Nc1nc2ccc(C)cc2s1)c1nc2ccc([N+](=O)[O-])cc2[nH]c1=O (configuration not stated)
inactive: [1] 56.1% | [2] 15.4% | [3] 22.1% | [4] -30.6% | [5] 26.1% | [6] 20.2%

O=C1C=CC=C/C1=C1\N=C(c2ccccc2OCC(=O)c2ccc(Br)cc2)SS1
inactive: [1] 10.1% | [2] 18.1% | [3] 12.8% | [4] 8.75% | [5] -0.75% | [6] -43.5%

Cc1coc2c1C(OC(=O)C(C)C)C1(C)C(C)CCC(O)C1C2=O (configuration not stated)
inactive: [1] 9.2% | [2] -6.4% | [3] 31.5% | [4] 10.7% | [5] -1.3% | [6] -37.1%

COC(=O)C(=O)C(C(=O)C(=O)Nc1ccc(Cl)c(Cl)c1)c1nc2ccc(C(=O)c3ccccc3)cc2[nH]c1=O (configuration not stated)
inactive: [1] 6.8% | [2] -9.65% | [3] -15.1% | [4] 5.95% | [5] -3.05% | [6] 4.95%

C[C@]12CC[C@@H]3c4ccc(OS(N)(=O)=O)cc4CC[C@H]3[C@@H]1CCC2=O
inactive: [1] 2.35% | [2] 8.15% | [3] -2.05% | [4] 8.35% | [5] 5.6% | [6] 15.8%

Cc1ccc2c(/C=C/c3ccc(N(C)C)cc3)ccc(C(C)C)cc1-2
inactive: [1] -5.4% | [2] -41.3% | [3] 19.1% | [4] 1.75% | [5] -22.2% | [6] -53.2%

Cc1ccc(/C=N/Nc2nc3ccccc3s2)s1
inactive: [1] -24.5% | [2] -4% | [3] -9.55% | [4] 0.7% | [5] -12.1% | [6] -11.2%
